TAR Tat displ: HIV-1 TAR-Tat binding disruption | HIV-1 TAR RNA, Tat peptide displacement FRET; stronger effect = higher value | 100,000 tested, 0.6% active | z-score (no concentration beside the values); active = z-score of 3 or more in at least 2 runs
CDC25B-CDK2 inh: human CDC25B-CDK2/CyclinA binding inhibition | P30305+P24941 | HTRF CDC25B-CDK2/CyclinA binding, anti-His/anti-Flag; stronger effect = higher value | z-score (no concentration beside the values) | 94,000 tested, 0.72% active | AID 1259370; in the data active = z-score above about 3.2
* marks the source's active call; other numbers are inactive results; . = not tested or not shown. An excerpt weighted towards active compounds, which were near 0.93% of everything screened.

SMILES | TAR Tat displ | CDC25B-CDK2 inh
N#CC1=C2SCN(c3ccc(F)cc3)CN2C(=O)CC1c1cccs1 (configuration not stated) | 0.54 | 6*
CCOC(=O)c1c(C)oc2nc(C)nc(Nc3ccc(Cl)cc3)c12 | 0.44 | .
O=C1Nc2ccc(S(=O)(=O)Nc3ccc4oc5c(c4c3)CCCC5)c3cccc1c23 | 6.3* | -1.9
Nc1ccc(O)c2c1C(=O)c1c(N)ccc(O)c1C2=O | . | -2.6
Nc1ncc(C2=C(Cl)C(O)C(Cl)=C(Cl)C2O)s1 (configuration not stated) | . | 20*
C[C@](N)(Cc1ccc(O)cc1)C(=O)O | . | 0.99
COc1ccc(S(=O)(=O)N2CCc3cc4ccccc4nc32)cc1OC | -0.74 | -1.7
COc1cc(OC)c(Nc2ncnc3sc(C(=O)O)c(C)c23)cc1Cl | 4.2* | .
CC(C)Cc1nn2c(=O)cc(COC(=O)COc3ccc(Cl)cc3)nc2s1 | 0.91 | .
COc1cc2c(cc1OC)C(c1ccc3c(c1)OCO3)C1=C(CC(C)(C)CC1=O)N2 (configuration not stated) | 1.7 | 0.97
O=C1C=CC(=C(c2ccc(O)cc2)c2ccc(O)cc2)C=C1 | -0.04 | .
O=C1CC(c2ccc(O)c(O)c2)c2c(nc(SCc3ccccc3)[nH]c2=O)N1 (configuration not stated) | 17* | 2.6
c1ccc(-c2ccc(C3Nc4cccc5cccc(c45)N3)cc2)cc1 | 5.3 | 0.78
NCC(c1ccco1)c1c[nH]c2ccccc12 (configuration not stated) | -2.1 | -3
O=C(c1ccccc1)c1ccc2nc(Nc3cccc(O)c3)c3nncn3c2c1 | -0.7 | .
CCOC(=O)c1nn(-c2ccc(OC)cc2)c(=O)c2c(NC(=O)C3CCCC3)scc12 | . | -1.4
O=C1c2ccccc2-c2onc3c(N4CCCCC4)cc(NCCN4CCCC4)c1c23 | 0.1 | -0.44

Assay outcomes deposited in PubChem BioAssay by Center for Chemical Genomics, University of Michigan.
